A short description of assay [1]: Viability qHTS for spleen associated tyrosine kinase inhibitor (SYKi) naive MV4-11 cells (AID 1963823). Also: nearly all actives have a fitted effect of over 40% in size. In a few lines: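 Viability of MV4-11 AML cells lacking prior SYK inhibitor exposure is scored by CellTiter-Glo luminescence following 72 hr compound incubation at 37 C, 5% CO2, seeded at 500 cells per well.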
Background: In qHTS, concentration-response curves come from the screen itself.

Assay [2] is described as follows: Viability qHTS for spleen associated tyrosine kinase inhibitor (SYKi) drug resistant MV4-11 cells (AID 1963824). Also: nearly all actives have a fitted effect of over 35% in size. In a few lines: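 SYK inhibitor-resistant MV4-11 AML cells, 500 per well, added to predispensed compounds and incubated 72 hr at 37 C, 5% CO2. Viability measured by CellTiter-Glo luminescence after 10 min at room temperature.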
A short description of assay [3]: Quantitative highthroughput screen to assess conditional lethalithy of NOMO1 cells grown in RPMI1640 with untreated serum (RPMI+s) (AID 1963876). Also: nearly all actives have a fitted effect of over 35% in size.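 As to Viability: 100% = DMSO wells and 0% = empty wells without cells.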 In a few lines: (§1)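 Each medium arm—HPLM with 10% dialyzed FBS, or RPMI1640 with 5 mM glucose and 10% untreated or dialyzed FBS—was screened against an 11-point, 3-fold compound titration for 48 h at 37 °C, with CellTiter-Glo luminescence as endpoint.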

A short description of assay [4]: Quantitative highthroughput screen to assess conditional lethalithy of NOMO1 cells grown in RPMI1640 with dialyzed fetal bovine serum (RPMI+ds) (AID 1963877). Also: nearly all actives have a fitted effect of over 30% in size.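 As to Viability: series mostly up to about 46 µM; 100% = DMSO control wells and 0% = empty wells.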 In a few lines:
as §1

Assay [5] in a line: Quantitative highthroughput screen to assess conditional lethalithy of P12 Ichikawa cells grown in Human Plasma-Like Medium with dialyzed fetal bovine serum (HPLM+ds) (AID 1963879). Also: nearly all actives have a fitted effect of over 35% in size. As to Viability: series mostly up to about 46 µM. The following applies: Potency: viability. In a few lines: as §1
Assay [6] in a line: Quantitative highthroughput screen to assess conditional lethalithy of P12 Ichikawa cells grown in RPMI1640 with untreated serum (RPMI+s) (AID 1963881). Also: nearly all actives have a fitted effect of over 35% in size.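 As to Viability: series mostly up to about 46 µM; 100% = DMSO wells and 0% = empty wells without cells.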 The following applies: Potency: viability. In a few lines: as §1
Assay [7] is described as follows: Cellular viability qHTS for adrenocortical cancer (ACC) cell line SW-13 (AID 1963989). Also: nearly all actives have a fitted effect of over 65% in size.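 As to activity (max response): cells grown in serum-free medium with ITS supplement; % is scaled to controls: 0 for no effect and ±100 for the full control effect.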 The conditions noted are these: SW-13 ACC cells viability, CellTiter-Glo, 48 h; activity (max response): stronger effect = lower value. In outline: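 IC50 and maximal-response values come from four-parameter logistic fits of titration data. SW-13 cells in serum-free medium received compounds (up to 46 uM final) for 48 h before CellTiter-Glo luminescence.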

Assay [8] can be described thus: Quantitative highthroughput screen to assess conditional lethalithy of SEM cells grown in RPMI1640 with unreated serum (RPMI+s) (AID 1963883). Also: nearly all actives have a fitted effect of over 35% in size. In outline: as §1
Assay [9] can be described thus: Quantitative highthroughput screen to assess conditional lethalithy of SEM cells grown in RPMI1640 with dialyzed fetal bovine serum (RPMI+ds) (AID 1963884). Also: nearly all actives have a fitted effect of over 35% in size.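 As to Viability: series mostly up to about 46 µM; 100% = DMSO control wells and 0% = empty wells without cells.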 In a few lines: as §1
Assay [10] in a line: Cellular viability qHTS for adrenocortical cancer (ACC) cell line NCI-H295R (AID 1963990). Also: nearly all actives have a fitted effect of over 60% in size. In outline:
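Adrenocortical carcinoma cells, suspended at 300 000 cells/mL in serum-free DMEM plus ITS, rested overnight before pin transfer of compound. After two days' incubation, ATP-dependent luminescence was recorded and curve-fitted.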

Assay [11] in a line: Quantitative highthroughput screen to assess conditional lethalithy of SEM cells grown in Human Plasma-Like Medium with dialyzed fetal bovine serum (HPLM+ds) (AID 1963882). Also: nearly all actives have a fitted effect of over 35% in size. As to Viability: series mostly up to about 46 µM. In outline:
as §1

Assay [12] in a line: Quantitative highthroughput screen to assess conditional lethalithy of NOMO1 cells grown in Human Plasma-Like Medium with dialyzed fetal bovine serum (HPLM+ds) (AID 1963878). Also: nearly all actives have a fitted effect of over 35% in size. In a few lines:
as §1

The nature of assay [13]: Quantitative highthroughput screen to assess conditional lethalithy of P12 Ichikawa cells grown in RPMI1640 with dialyzed fetal bovine serum (RPMI+ds) (AID 1963880). Also: nearly all actives have a fitted effect of over 35% in size.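 As to Viability: 100% = DMSO wells and 0% = empty wells on each plate.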 The following applies: Potency: P12-Ichikawa viability. In a few lines:
as §1

Several values for one entry are separate records, joined by “and”; a condition that tells them apart may be missing. Equal entries are not always repeated. Inconclusive results are not listed. A structure can be active in one record and inactive in another. Activity calls are given as the source filed them. Calls follow the shape of the dose curve; as a rule, active = well fitted curve in the direction sought with a large enough effect; inconclusive = small, poorly fitted or top-dose-only effect, or another doubt; inactive = no such curve, though single readings can be large; an effect the other way counts as inactive or inconclusive.
Potency is read from the fitted curve at half-maximal effect.

On to `COc1ccc2c(c1)c(C1=C(c3c[nH]c4ccccc34)C(=O)NC1=O)cn2CCCN(C)C`, for which the Potency is 0.148 µM (active) in [1], 0.332 µM (active) in [2] and 15.8 µM (active) in assay [7]. Moreover, the Potency entry in assay [3], in assay [4], in [5] and in [6] was “inactive” throughout.
Take `CCN1CCN(CC(=O)Nc2ccc(-c3cccc4c(=O)cc(N5CCOCC5)oc34)c3sc4ccccc4c23)CC1`: the Potency in assay [1] was 422 nM (active) and 407 nM (active); in [2], 422 nM (active) and 723 nM (active); in assay [3] it was 4.18 µM (active); in [4], 3.72 µM (active); in assay [8] it was 1.05 µM (active); in assay [9] it was 1.32 µM (active). In addition, the values for the Potency in [7] and in [10] were 9 µM (active) and 7.15 µM (active), respectively. Also, in assay [5], the Potency result was “inactive”.
For the compound `Cn1c(=O)c(-c2c(Cl)cccc2Cl)cc2cnc(Nc3cccc(C(=O)O)c3)nc21`, the Potency was 0.662 µM (active) in assay [1], 0.259 µM (active) in [2] and 14.8 µM (active) in assay [8]. Besides, the Potency result in assay [3], in assay [4] and in assay [10] was “inactive” throughout. Besides, the activity (max response) in [7] was -0.886% (inactive).
With `Oc1ccc(OCc2ccccc2)cc1`, the Potency was 5.9 µM (active) in assay [1]; “inactive and 8.33 µM (active)” in assay [2]; 18.7 µM (active) in assay [4]; 7.43 µM (active) in [5]; 3.72 µM (active) in [6]. Moreover, the Potency result in assay [3] and in assay [10] was “inactive” in each case. Further, the activity (max response) in assay [7] was 12.2% (inactive).
Consider `O=C1NC(=O)C(c2cnc3ccccn23)=C1c1cn2c3c(cc(F)cc13)CN(C(=O)N1CCCCC1)CC2`, for which the Potency was 231 nM (active) and 833 nM (active) in [1]; 51.7 nM (active) and 372 nM (active) in assay [2]; 0.588 µM (active) in [5]; 0.166 µM (active) in [6]; 0.0209 µM (active) in assay [11]; 0.0186 µM (active) in assay [8]. Further, the Potency is 0.0166 µM (active) in assay [9] and 25.1 µM (active) in [10]. For the same compound, the Potency entry in [3] and in assay [4] was “inactive” in each case.
As for `CCOC(=O)c1ccc(OC(=O)CCCCCN=C(N)N)cc1`, the Potency entry in assay [1], in [2] and in assay [10] was “inactive” throughout. Further, the Potency in assay [3] is 3.32 µM (active); in assay [4], 3.32 µM (active); in [5] it was 1.87 µM (active); in assay [6], 7.43 µM (active). The activity (max response) in assay [7] was 3.73% (inactive).
In the case of `COc1ccc(OC)c(-c2nnc3ccc(-c4ccc(OC)c(O[C@@H]5CCOC5)c4)nn23)c1`, the Potency is 2.63 µM (active) in assay [1], 2.95 µM (active) in assay [2], 5.01 µM (active) in [7] and 0.501 µM (active) in assay [10]. Further, the Potency entry in assay [3], in assay [4], in assay [5] and in assay [9] was “inactive” each time.
Regarding `NC(=O)c1cccc2[nH]c(-c3ccc([C@H]4CCCN4)cc3F)nc12`, the Potency was 20.6 µM (active) in [1]; 16.6 µM (active) in assay [2]; 18.7 µM (active) in assay [4]; 3.72 µM (active) in assay [8]; 2.64 µM (active) in assay [9]; 8.91 µM (active) in assay [10]. The Potency entry in [3] is “inactive”. In assay [7], the activity (max response) is -3% (inactive).
As to `CCN(CC)CCOc1ccc(Nc2ncc3cc(-c4c(Cl)cccc4Cl)c(=O)n(C)c3n2)cc1`, the Potency in [1] is 0.0661 µM (active); in [2], 0.118 µM (active); in [3], 2.64 µM (active); in assay [12], 2.64 µM (active); in assay [5] it was 3.72 µM (active); in assay [13], 3.32 µM (active). For the same compound, the Potency in assay [6] is 2.96 µM (active); in assay [11], 1.66 µM (active); in [8] it was 1.05 µM (active); in [9] it was 2.35 µM (active); in [7] it was 1 µM (active); in assay [10] it was 0.794 µM (active).
With `O=C1Cc2cc(CCN3CCN(c4nsc5ccccc45)CC3)c(Cl)cc2N1`, the Potency is 11.9 µM (active) and 9.2 µM (active) in assay [1]; 3.35 µM (active) and 4.11 µM (active) in assay [2]. The Potency entry in assay [3], in assay [4], in [5], in assay [6], in assay [11] and in assay [9] was “inactive” throughout.
For `Cc1cnc(Nc2cccc(CN3CCOCC3)c2)nc1Nc1cccc(S(=O)(=O)NC(C)(C)C)c1`, the Potency is 0.0934 µM (active) in [1] and 0.186 µM (active) in [2]. Besides, the Potency entry in assay [3], in assay [4], in [6] and in assay [10] was “inactive” each time. Also, the activity (max response) in assay [7] was -8.11% (inactive).
As to `NC(=O)Nc1cc(-c2cccc(F)c2)sc1C(=O)N[C@H]1CCCNC1`, the Potency result in assay [1] and in assay [2] was “inactive” each time. Moreover, the Potency is 1.05 µM (active) in assay [3]; 0.59 µM (active) in assay [4]; 1.87 µM (active) in [5]; 1.18 µM (active) in assay [13]; 1.18 µM (active) in assay [6]; 0.0074 µM (active) in assay [8]. Also, the Potency was 1.78 µM (active) in assay [7] and 0.794 µM (active) in assay [10].
As to `NC1(Cc2ccc(Cl)cc2)CCN(c2ncnc3[nH]ccc23)CC1`, the Potency is 3.72 µM (active) in assay [1]; 5.25 µM (active) in assay [2]; 10.5 µM (active) in assay [3]; 9.35 µM (active) in [4]; 5.26 µM (active) in [8]; 7.43 µM (active) in [9]. Besides, in assay [10], the Potency was 20 µM (active).
With `S=P(N1CC1)(N1CC1)N1CC1`, the Potency entry in assay [1] was “inactive and 6.61 µM (active)”; in assay [2], 3.32 µM (active). The Potency entry in assay [3], in [4], in [5], in assay [13], in [6] and in assay [10] was “inactive” throughout.
`Cc1cccc(-c2[nH]c(C(C)(C)C)nc2-c2ccc3c(c2)OCO3)n1`: the Potency in assay [1] is 2.35 µM (active); in assay [2] it was 1.46 µM (active) and 2.09 µM (active); in [3] it was 8.33 µM (active); in assay [12], 10.5 µM (active); in [5], 9.35 µM (active); in assay [13] it was 11.8 µM (active). In addition, the Potency was 10.5 µM (active) in assay [6]; 8.33 µM (active) in assay [11]; 9.35 µM (active) in assay [8]; 9.35 µM (active) in assay [9]; 7.94 µM (active) in assay [7]; 4.47 µM (active) in [10].
As to `Cc1ccc(S(=O)(=O)Nc2nc3ccccc3nc2Nc2ccc3nsnc3c2)cc1`, the Potency is 10.3 µM (active) in assay [1]; 8.2 µM (active) in [2]; 1.15 µM (active) in assay [3]; 1.62 µM (active) in [4]; 5.75 µM (active) in assay [5]; 4.07 µM (active) in assay [6]. Also, the figures for the Potency in [11] and in [9] were 7.24 µM (active) and 4.07 µM (active), respectively. Further, the activity (max response) in assay [7] was 0.221% (inactive). Besides, the Potency entry in [10] was “inactive”.

(Values after PubChem BioAssay (NCATS).)
